We go through seven compounds from ChEMBL document CHEMBL1961873, “Compounds: GSK PKIS; Assays: Nanosyn kinase panel” (2012).

Assay [1] has as its target T1, Tyrosine-protein kinase ITK/TSK (Homo sapiens) (UniProt Q08881).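 Also: values are mean percent inhibition of ITK from the GSK PKIS screen.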
T1 sequence (whole entry): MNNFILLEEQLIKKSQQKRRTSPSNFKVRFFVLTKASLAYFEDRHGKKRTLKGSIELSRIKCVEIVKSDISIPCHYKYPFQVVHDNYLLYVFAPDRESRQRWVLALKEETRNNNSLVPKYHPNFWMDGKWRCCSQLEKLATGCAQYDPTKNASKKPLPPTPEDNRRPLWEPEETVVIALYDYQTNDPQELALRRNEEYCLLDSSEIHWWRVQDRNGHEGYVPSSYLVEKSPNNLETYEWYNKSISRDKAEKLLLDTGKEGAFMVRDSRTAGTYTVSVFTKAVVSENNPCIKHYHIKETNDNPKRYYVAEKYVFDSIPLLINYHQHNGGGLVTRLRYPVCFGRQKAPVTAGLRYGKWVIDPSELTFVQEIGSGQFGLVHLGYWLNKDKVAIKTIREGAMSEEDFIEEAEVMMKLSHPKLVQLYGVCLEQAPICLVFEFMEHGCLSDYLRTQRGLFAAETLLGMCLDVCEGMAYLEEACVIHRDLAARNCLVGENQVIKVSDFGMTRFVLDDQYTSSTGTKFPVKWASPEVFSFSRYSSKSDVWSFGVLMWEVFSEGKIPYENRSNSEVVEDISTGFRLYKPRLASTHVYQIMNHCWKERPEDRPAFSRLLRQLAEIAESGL
Conditions: at 1 µM.

For assay [2], the target named is Tyrosine-protein kinase JAK1 (Homo sapiens) (UniProt P23458). Conditions: at 0.1 µM.
Sequence of Tyrosine-protein kinase JAK1 (Homo sapiens) (P23458 whole entry): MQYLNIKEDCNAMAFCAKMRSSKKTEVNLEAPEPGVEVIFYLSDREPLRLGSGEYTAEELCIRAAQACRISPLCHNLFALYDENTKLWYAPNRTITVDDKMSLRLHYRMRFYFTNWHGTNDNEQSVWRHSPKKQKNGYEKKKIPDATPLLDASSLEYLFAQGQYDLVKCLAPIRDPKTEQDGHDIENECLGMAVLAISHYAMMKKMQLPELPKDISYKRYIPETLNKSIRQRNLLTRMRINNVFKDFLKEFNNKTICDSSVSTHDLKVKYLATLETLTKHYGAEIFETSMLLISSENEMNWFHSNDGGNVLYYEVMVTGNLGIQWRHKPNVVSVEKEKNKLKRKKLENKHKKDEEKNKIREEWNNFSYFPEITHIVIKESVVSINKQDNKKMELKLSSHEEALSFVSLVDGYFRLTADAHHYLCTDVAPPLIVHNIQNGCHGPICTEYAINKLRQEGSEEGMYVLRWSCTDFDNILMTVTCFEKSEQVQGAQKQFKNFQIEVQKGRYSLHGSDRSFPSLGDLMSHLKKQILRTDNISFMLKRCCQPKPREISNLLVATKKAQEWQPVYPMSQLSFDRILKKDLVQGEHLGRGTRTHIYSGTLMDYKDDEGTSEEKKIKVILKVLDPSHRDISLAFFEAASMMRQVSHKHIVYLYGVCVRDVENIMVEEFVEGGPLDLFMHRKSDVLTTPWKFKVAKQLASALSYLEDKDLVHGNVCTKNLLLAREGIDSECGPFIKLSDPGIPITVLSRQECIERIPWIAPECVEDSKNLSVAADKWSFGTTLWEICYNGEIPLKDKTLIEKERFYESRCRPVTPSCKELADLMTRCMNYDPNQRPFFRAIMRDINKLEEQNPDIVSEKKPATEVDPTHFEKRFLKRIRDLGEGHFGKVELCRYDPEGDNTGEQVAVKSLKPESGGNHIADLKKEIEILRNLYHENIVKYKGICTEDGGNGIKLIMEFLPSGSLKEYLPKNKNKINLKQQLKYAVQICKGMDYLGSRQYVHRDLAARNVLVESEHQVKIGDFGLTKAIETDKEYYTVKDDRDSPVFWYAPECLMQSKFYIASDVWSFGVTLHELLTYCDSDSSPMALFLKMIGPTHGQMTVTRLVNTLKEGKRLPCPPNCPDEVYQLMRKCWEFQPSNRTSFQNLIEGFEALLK
Assay [3] shares this target. To be noted: at 1 µM.
The target in assay [4] is Tyrosine-protein kinase JAK2 (Homo sapiens) (UniProt O60674). To be noted: at 0.1 µM.
The target is the same in assay [5]. To be noted: at 1 µM.
For assay [6], the target named is T2, Tyrosine-protein kinase JAK3 (Homo sapiens) (UniProt P52333).
T2 sequence (whole entry): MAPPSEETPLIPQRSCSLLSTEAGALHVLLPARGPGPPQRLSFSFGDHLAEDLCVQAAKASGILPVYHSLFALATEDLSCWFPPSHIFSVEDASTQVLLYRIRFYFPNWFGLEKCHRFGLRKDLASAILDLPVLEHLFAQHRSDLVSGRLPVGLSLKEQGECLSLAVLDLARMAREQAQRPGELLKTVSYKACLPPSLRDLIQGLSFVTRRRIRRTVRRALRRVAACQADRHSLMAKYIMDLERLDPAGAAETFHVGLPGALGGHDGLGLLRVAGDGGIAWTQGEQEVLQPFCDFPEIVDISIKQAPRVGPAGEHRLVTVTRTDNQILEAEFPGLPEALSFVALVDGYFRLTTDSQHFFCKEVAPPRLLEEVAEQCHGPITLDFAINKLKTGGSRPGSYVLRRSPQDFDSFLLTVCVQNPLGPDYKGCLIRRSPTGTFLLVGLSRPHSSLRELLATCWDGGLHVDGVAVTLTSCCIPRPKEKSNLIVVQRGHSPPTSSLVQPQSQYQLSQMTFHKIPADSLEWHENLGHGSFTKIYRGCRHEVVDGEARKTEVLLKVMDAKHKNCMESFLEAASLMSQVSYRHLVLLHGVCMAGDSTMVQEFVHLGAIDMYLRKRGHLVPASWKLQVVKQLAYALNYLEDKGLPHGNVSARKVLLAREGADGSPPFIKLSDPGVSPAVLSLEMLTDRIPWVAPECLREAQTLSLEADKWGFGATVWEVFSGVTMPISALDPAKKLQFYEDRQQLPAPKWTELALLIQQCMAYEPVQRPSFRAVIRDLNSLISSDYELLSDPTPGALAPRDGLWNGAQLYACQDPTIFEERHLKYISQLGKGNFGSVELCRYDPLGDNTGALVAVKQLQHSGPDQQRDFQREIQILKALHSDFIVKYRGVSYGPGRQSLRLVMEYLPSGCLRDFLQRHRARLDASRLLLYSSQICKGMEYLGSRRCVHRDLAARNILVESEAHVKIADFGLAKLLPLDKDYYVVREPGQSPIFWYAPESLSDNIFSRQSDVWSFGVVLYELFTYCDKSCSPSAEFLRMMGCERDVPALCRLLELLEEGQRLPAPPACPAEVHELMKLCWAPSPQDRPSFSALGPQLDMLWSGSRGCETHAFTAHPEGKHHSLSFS
Conditions: at 0.1 µM.

The target in assay [7] is T2, Tyrosine-protein kinase JAK3 (Homo sapiens). To be noted: at 1 µM.
The target of assay [8] is Vascular endothelial growth factor receptor 2 (Homo sapiens) (UniProt P35968). To be noted: at 0.1 µM.
Sequence of Vascular endothelial growth factor receptor 2 (Homo sapiens) (P35968 whole entry): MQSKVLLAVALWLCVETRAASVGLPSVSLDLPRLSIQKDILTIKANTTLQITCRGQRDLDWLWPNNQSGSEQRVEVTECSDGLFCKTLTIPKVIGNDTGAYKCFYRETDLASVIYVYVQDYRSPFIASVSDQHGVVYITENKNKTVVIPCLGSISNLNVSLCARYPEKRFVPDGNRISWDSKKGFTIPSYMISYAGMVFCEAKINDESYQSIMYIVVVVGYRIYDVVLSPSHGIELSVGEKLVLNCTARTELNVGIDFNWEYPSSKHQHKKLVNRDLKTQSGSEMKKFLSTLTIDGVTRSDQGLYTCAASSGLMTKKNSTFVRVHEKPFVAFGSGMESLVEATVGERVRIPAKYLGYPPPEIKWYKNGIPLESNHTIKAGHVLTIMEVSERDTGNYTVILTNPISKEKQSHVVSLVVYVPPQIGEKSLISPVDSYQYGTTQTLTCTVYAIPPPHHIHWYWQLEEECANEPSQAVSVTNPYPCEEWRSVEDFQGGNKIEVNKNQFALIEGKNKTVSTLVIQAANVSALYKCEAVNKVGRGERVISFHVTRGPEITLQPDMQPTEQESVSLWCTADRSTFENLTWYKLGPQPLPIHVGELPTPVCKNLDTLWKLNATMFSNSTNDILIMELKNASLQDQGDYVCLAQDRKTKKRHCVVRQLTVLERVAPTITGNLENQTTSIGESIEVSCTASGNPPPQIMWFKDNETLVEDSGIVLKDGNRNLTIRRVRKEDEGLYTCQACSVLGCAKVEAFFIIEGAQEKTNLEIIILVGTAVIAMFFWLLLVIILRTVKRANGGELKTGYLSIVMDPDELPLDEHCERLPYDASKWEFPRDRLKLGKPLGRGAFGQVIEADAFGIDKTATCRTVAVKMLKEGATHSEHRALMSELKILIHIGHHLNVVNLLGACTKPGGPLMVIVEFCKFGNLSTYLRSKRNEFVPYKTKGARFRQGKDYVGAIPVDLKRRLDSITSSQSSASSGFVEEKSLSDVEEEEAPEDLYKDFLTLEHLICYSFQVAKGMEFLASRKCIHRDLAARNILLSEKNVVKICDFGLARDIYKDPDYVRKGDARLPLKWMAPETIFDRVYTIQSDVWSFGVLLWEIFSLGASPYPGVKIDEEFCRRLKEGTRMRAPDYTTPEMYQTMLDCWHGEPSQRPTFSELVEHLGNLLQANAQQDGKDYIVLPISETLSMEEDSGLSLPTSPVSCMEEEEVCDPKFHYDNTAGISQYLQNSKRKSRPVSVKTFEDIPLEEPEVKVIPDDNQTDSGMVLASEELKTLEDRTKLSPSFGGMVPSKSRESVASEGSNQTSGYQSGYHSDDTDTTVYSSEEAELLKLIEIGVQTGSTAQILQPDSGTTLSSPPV
Assay [9] has the same target. Conditions: at 1 µM.
Assay [10] deals with Mast/stem cell growth factor receptor Kit (Homo sapiens) (UniProt P10721). To be noted: at 0.1 µM.
Sequence of Mast/stem cell growth factor receptor Kit (Homo sapiens) (P10721 whole entry): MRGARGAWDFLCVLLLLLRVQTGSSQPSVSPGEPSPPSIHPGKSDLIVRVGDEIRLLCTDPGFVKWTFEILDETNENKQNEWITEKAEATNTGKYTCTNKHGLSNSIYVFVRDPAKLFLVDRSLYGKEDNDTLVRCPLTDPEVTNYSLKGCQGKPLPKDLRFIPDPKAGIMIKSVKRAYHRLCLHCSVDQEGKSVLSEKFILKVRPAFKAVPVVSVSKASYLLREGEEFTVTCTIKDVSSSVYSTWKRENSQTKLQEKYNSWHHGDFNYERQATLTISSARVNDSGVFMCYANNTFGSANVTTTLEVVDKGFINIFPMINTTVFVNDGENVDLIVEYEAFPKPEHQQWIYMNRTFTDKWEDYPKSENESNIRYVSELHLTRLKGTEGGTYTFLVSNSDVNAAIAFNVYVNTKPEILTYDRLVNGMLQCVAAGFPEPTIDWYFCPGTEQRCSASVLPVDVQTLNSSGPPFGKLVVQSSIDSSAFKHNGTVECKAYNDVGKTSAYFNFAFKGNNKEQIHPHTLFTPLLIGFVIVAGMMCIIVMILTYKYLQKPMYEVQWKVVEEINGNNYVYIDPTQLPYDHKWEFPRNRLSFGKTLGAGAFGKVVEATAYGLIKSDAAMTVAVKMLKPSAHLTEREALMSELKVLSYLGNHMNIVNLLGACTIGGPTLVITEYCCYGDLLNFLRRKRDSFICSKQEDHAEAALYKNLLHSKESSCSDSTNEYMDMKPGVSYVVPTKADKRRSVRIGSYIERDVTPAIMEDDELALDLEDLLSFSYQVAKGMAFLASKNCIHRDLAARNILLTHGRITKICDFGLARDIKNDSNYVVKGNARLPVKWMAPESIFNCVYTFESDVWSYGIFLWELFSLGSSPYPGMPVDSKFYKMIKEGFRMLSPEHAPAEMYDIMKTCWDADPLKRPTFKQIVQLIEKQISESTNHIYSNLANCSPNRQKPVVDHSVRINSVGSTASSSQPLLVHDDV
Assay [11] has the same target. To be noted: at 1 µM.
The subject of assay [12] is Mast/stem cell growth factor receptor Kit (Homo sapiens), P10721 [D816V]. Conditions: at 0.1 µM.
Assay [13] shares this test system. Conditions: at 1 µM.
Assay [14] has as its system Mast/stem cell growth factor receptor Kit (Homo sapiens), P10721 [T670I]. To be noted: at 0.1 µM.
For assay [15] the test system is unchanged. Conditions: at 1 µM.
The subject of assay [16] is Mast/stem cell growth factor receptor Kit (Homo sapiens), P10721 [V560G]. Conditions: at 0.1 µM.
For assay [17] the test system is unchanged. To be noted: at 1 µM.
For assay [18], the target named is Tyrosine-protein kinase Lck (Homo sapiens) (UniProt P06239). Conditions: at 0.1 µM.
Sequence of Tyrosine-protein kinase Lck (Homo sapiens) (P06239 2-509 limits assumed): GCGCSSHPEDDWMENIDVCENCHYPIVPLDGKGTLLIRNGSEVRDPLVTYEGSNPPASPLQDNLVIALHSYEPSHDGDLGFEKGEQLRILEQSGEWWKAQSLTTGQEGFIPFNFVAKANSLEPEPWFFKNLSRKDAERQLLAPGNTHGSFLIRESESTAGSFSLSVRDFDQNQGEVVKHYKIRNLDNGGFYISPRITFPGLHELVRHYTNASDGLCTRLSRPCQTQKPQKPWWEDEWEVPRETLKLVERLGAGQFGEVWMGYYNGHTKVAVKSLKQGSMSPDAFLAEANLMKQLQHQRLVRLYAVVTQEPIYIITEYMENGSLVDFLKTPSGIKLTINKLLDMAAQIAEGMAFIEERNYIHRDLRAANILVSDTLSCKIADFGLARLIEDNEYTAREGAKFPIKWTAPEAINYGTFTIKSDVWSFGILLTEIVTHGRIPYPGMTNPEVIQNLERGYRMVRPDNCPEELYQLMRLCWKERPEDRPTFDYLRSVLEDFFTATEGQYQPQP
Assay [19] shares this target. Conditions: at 1 µM.
The target in assay [20] is Leukocyte tyrosine kinase receptor (Homo sapiens) (UniProt P29376). To be noted: at 0.1 µM.
Sequence of Leukocyte tyrosine kinase receptor (Homo sapiens) (P29376 whole entry): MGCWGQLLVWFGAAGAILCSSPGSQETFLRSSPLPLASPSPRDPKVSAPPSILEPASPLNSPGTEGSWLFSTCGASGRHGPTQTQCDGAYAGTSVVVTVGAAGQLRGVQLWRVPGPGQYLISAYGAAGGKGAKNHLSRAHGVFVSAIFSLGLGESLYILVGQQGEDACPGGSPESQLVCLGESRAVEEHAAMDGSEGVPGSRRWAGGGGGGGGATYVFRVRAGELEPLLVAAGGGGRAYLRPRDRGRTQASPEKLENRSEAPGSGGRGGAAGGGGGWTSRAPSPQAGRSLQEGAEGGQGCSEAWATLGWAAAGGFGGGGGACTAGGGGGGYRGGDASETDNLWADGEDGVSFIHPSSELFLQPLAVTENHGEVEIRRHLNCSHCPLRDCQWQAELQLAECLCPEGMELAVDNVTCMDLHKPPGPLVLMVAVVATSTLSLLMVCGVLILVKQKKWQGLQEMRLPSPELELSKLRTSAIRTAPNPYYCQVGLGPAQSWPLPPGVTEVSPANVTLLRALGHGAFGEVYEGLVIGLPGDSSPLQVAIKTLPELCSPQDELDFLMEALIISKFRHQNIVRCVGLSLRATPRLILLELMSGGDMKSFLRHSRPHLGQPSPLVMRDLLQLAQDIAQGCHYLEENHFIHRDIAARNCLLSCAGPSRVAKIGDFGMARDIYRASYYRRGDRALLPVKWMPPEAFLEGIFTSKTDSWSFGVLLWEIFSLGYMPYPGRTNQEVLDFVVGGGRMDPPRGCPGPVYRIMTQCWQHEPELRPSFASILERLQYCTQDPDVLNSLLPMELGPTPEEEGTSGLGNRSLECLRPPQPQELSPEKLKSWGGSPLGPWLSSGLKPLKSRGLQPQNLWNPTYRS

The structures appear in SMILES notation.

Usually inhibition stands for the relative decrease from the control value, in per cent.

Sequence of Mast/stem cell growth factor receptor Kit (Homo sapiens), P10721 [D816V] (P10721 whole entry D816V): as the sequence (P10721 whole entry) above, with D816V counted along it
Sequence of Mast/stem cell growth factor receptor Kit (Homo sapiens), P10721 [T670I] (P10721 whole entry T670I): as the sequence (P10721 whole entry) above, with T670I counted along it
Sequence of Mast/stem cell growth factor receptor Kit (Homo sapiens), P10721 [V560G] (P10721 whole entry V560G): as the sequence (P10721 whole entry) above, with V560G counted along it

`CCS(=O)(=O)c1ccc(OC)c(Nc2nccc(N(C)c3ccc4c(C)n[nH]c4c3)n2)c1`: the inhibition was 1.96% in [1]; 3.52% in [2]; 5.13% in assay [3]; 1.45% in [4]; -0.31% in assay [5]; -1.93% in assay [6]. In addition, the inhibition is -1.6% in assay [7]; 78.7% in assay [8]; 76.8% in assay [9]; 44.2% in assay [10]; 88.5% in assay [11]; 6.18% in [12]. The inhibition in assay [13] amounted to 23.9%; in [14], 5.56%; in [15], 6.79%; in assay [16], 0.4%; in assay [17], 11.8%; in assay [18], 26.2%. The inhibition is 60.2% in assay [19] and 7.51% in [20].
With `NC(=O)c1sc(-n2cnc3ccccc32)cc1OCc1ccccc1Br`, the inhibition in assay [1] is 2.17%; in [2] it was 4.07%; in assay [3], 3.98%; in [4], 1.97%; in assay [5] it was 2.84%; in assay [6], -2.53%. In addition, the inhibition came out at 0.23% in [7]; 0.79% in [8]; 13.6% in assay [9]; 5.61% in assay [10]; 5.34% in [11]; 2.22% in assay [12]. Moreover, the inhibition was 4.99% in [13]; 1.31% in [14]; 4.08% in assay [15]; -5.3% in [16]; -0.34% in [17]; 3.94% in assay [18]. In addition, the inhibition in [19] came out at 5.49%; in assay [20], 4.25%.
For `COc1cc(Nc2nccc(-c3cnn4ncccc34)n2)cc(OC)c1`, the inhibition amounted to 11.8% in assay [1]; 4.49% in assay [2]; 22.9% in assay [3]; 1.89% in assay [4]; 36.4% in assay [5]; 7.71% in assay [6]. Moreover, the inhibition in assay [7] came to 60.5%; in assay [8], 14.8%; in assay [9], 63.8%; in assay [10], 96.2%; in [11], 97.3%; in assay [12], 1.93%. The inhibition came to 9.04% in assay [13]; 80.7% in assay [14]; 98.1% in [15]; 65.2% in assay [16]; 92.5% in assay [17]; 2.75% in assay [18]. Also, the inhibition in assay [19] stood at 19.2%; in [20], 4.41%.
On to `C[C@@H](Oc1cc(-n2cnc3ccc(OCC4CCN(C)CC4)cc32)sc1C(N)=O)c1ccccc1C(F)(F)F`, for which the inhibition in assay [1] was 0.89%; in assay [2], -1.08%; in assay [3], -2.39%; in assay [4] it was -0.93%; in [5], 2.51%; in [6] it was -0.8%. The inhibition in [7] was 30.1%; in assay [8] it was 2.65%; in assay [9], 34.4%; in [10], -0.76%; in [11], 0.09%; in assay [12] it was -2%. For the same compound, the inhibition in assay [13] was -1.63%; in assay [14] it was -0.04%; in assay [15], 0.36%; in [16], 2.2%; in assay [17], 4.85%; in [18], 5.2%. Moreover, the values for the inhibition in [19] and in [20] were 33.8% and -0.86%, respectively.
In the case of `Nc1nccc(-c2c(-c3ccc(F)cc3)ncn2CCCN2CCOCC2)n1`, the inhibition in [1] was 2.18%; in assay [2], 2.73%; in assay [3], 17.8%; in assay [4] it was 1.23%; in assay [5], 0.43%; in assay [6], -0.85%. Also, the inhibition was -0.57% in assay [7]; 4.12% in [8]; 11.2% in [9]; 3.2% in assay [10]; 11.4% in assay [11]; 5.23% in assay [12]. Further, the inhibition is 5.35% in assay [13]; 5% in assay [14]; 0.35% in [15]; -0.56% in assay [16]; 1.5% in assay [17]; 2.05% in assay [18]. Besides, the inhibition in assay [19] was 7.4%; in assay [20], 2.33%.
On to `COC(=O)c1ccc2c(c1)C(=Cc1cc(Br)c(O)c(Br)c1)C(=O)N2`, for which the inhibition in [1] is 3%; in assay [2] it was 3.26%; in assay [3] it was 12.2%; in assay [4], 1.7%; in assay [5], 6.21%; in [6], 1.39%. In addition, the inhibition is 7.25% in assay [7]; 3.9% in [8]; 24.5% in assay [9]; 3.84% in assay [10]; 16.2% in [11]; -0.82% in assay [12]. In addition, the inhibition in assay [13] was 4.08%; in [14], 2%; in [15] it was 2.74%; in [16], -3.35%; in [17] it was 0.2%; in assay [18], 5.24%. Moreover, the results for the inhibition in assay [19] and in assay [20] were 15.3% and 6.76%, respectively.
Take `CCn1c(-c2nonc2N)nc2ccc(F)cc21`: the inhibition in assay [1] is 1.52%; in assay [2], 5.5%; in assay [3], 10.5%; in assay [4], 1.07%; in assay [5], 1.29%; in [6] it was -1.62%. Also, the inhibition in assay [7] is -1.23%; in assay [8], 5.19%; in assay [9] it was 6.9%; in assay [10], 5.81%; in assay [11] it was 6.81%; in assay [12], 6.28%. The inhibition in [13] is 3.76%; in assay [14] it was 3.59%; in assay [15], 6.26%; in assay [16], -1.12%; in assay [17], -0.91%; in [18], 2.91%. Besides, the inhibition in assay [19] was 2.85%; in assay [20], 3.51%.
